Lassa entry inh = qHTS for Inhibitors of binding or entry into cells for Lassa Virus; Lassa virus pseudotype entry inhibition, cell reporter; Potency, µM (top dose mostly 37.9 µM), for inactives: at the highest dose activity change, negative = inhibition, hits mostly inhibitors; 300,000 compounds, 1.2% hits; calls by dose curve; tested in HEK293 cells; note: nearly all actives have a fitted effect of over 50% in size
VACV Venus inh = qHTS for Stage-Specific Inhibitors of Vaccinia Orthopoxvirus: Venus Reporter Primary qHTS; Potency, µM (doses to about 36.5 µM), for inactives: at the top dose activity change, negative = inhibition, actives largely listed as inhibitors; 330,000 compounds, 0.46% hits; Vaccinia virus Venus reporter expression, fluorescence; AID 720580, 2013; calls by dose curve; tested in A549 cells; note: nearly all actives have a fitted effect of over 30% in size
MARV entry inh = qHTS for inhibitors of binding or entry into cells for Marburg Virus. Marburg virus pseudotyped entry inhibition, cell reporter. Potency, µM (doses to about 37.8 µM), for inactives: at the top dose activity change, negative = inhibition, most hits filed as inhibitors. 300,000 compounds, 1.8% hits; calls by dose curve; tested in HEK293 cells
FMDV inh = High Throughput Screening for Foot and Mouth Disease Virus Antivirals | FMDV antiviral cell-based qHTS | AID 1159524, 2015 | Potency, µM (top dose mostly 57.9 µM), for inactives: at the top dose activity change, negative = inhibition, hits mostly inhibitors | 410,000 compounds, 1.2% hits; calls by dose curve; tested in HEK293T cells; note: read-out not given here; nearly all actives have a fitted effect of over 45% in size
Vaccinia mCherry = qHTS for Stage-Specific Inhibitors of Vaccinia Orthopoxvirus: mCherry Reporter Primary qHTS | Vaccinia virus mCherry reporter infection, fluorescence | Potency, µM (top dose mostly 36.5 µM), without a hit: at the highest dose activity change, negative = inhibition, most hits filed as inhibitors | 310,000 compounds, 0.63% hits; calls by dose curve; tested in A549 cells; note: nearly all actives have a fitted effect of over 35% in size
The depositor's hits bear a star; i = inactive; ? = inconclusive; . = no result given; [ ] = dose if it differs, or a comment. Compounds with a hit are over-represented: about 3.2% of the library has one in this group of screens. % is set by controls: 0 for no effect and ±100 for the full control effect; potency is the fitted concentration of half-maximal effect.

SMILES | Lassa entry inh | VACV Venus inh | MARV entry inh | FMDV inh | Vaccinia mCherry
COc1ccc(NC(=O)N2CCN(c3nc(-c4cccc(OC)c4)cs3)CC2)cc1 | ? | . | 23.1µM* | 20µM* | .
COc1ccc(S(=O)(=O)N2CCC(N3CCN(Cc4ccccc4)C(=O)C3=O)CC2)cc1 | 6.4%[46.1 µM] | -7.6% | . | 55.1% | -12.7%
COc1cccc(-c2nccc(NCc3ccc(OC)cc3OC)n2)c1 | . | . | . | -9.5% | .
Cc1ccc(OCC(=O)c2cc(C)n(Cc3cccs3)c2C)c([N+](=O)[O-])n1 | ? | ? | ? | 17.8µM* | ?
Cc1ccc(C)c(-c2[nH]ncc2CN2CCCC(CO)(Cc3ccccc3C)C2)c1 (stereo not given) | . | 1.0% | 25.1µM* | -24.6% | -17.5%
COc1cc(/C=N/Nc2ccccc2[N+](=O)[O-])cc(OC)c1O | . | -8.4% | 19.1%[46.1 µM] | 4.4% | -18.4%
Cc1ccc(C2(C)NC(=O)N(CC(=O)Nc3ccc(Cl)c(S(=O)(=O)N4CCCCC4)c3)C2=O)cc1 (stereo not given) | -26.6% | ? | 11.2µM* | -21.6% | -12.9%
Cc1cc(NC(=O)CSc2nc(CCC3CCCC3)nc3ccccc23)no1 | 9.8% | . | 4.5% | ? | .
O=C(COC(=O)C12CC3CC(CC(C3)C1)C2)NCCc1ccccc1 | -5.8% | -2.4% | 2.6% | . | -8.8%
CCOc1cc(C(Nc2cc(C)ccn2)c2ccc3cccnc3c2O)ccc1OC (stereo not given) | 5.62µM* | -8.6%[7.34 µM] | ? | -18.3% | i[7.34 µM]
COC(=O)Cc1[nH]n(-c2nc3ccccc3s2)c(=O)c1C(C)=Nc1ccc(Cl)cc1 | . | . | . | 1µM* | .
CC1=C(C(=O)Nc2ccc3[nH]ncc3c2)C(c2ccc(F)cc2)NC(=O)N1 (stereo not given) | 5.7% | . | . | . | .
Cc1ccccc1CN1C(=O)c2ccccc2Sc2ccc(C(=O)NC3CCCCC3)cc21 | 2.1%[46.1 µM] | -10.1% | . | 5.1% | 3.4%
COc1ccc(CNC(=O)CSc2nc(-c3ccccc3)cc(-c3cccs3)c2C#N)cc1 | -15.6% | . | ? | -12.7% | .
Fc1ccc(C(c2ccc(F)cc2)N2CCN(C/C=C/c3ccccc3)CC2)cc1 | 13µM* | ? | 7.08µM* | ? | -10.2%
Cc1cc(=O)[nH]c(NN=Cc2cc(Br)ccc2O)n1 | 10µM* | ? | 2µM* | -4.3% | 2µM*
CN(C)CCC(=O)C(Cc1ccccc1)c1ccccc1 (stereo not given) | ? | ? | ? | ? | -15.0%
CC(O)[C@H]1CN=C(N)N1CCc1cc(C(F)(F)F)cc(C(F)(F)F)c1 (stereo not given in full) | . | -1.9% | . | -1.8% | -20.1%
COc1ccc(C(C(=O)NCc2ccccc2)N(C(=O)c2snc(C(N)=O)c2N)c2ccccc2OC)cc1 (stereo not given) | ? | -24.9% | ? | -6.7% | i
Cn1c(-c2ccccc2)cc2c3no[n+]([O-])c3ccc21 | 4.47µM* | ? | 3.55µM* | 4.9% | -13.3%[1.46 µM]
CCOc1ccc(/C=C/c2nc(C#N)c(Nc3ccc(OCC)cc3)o2)cc1 | ? | -11.3% | 12.0%[46.1 µM] | -4.6% | -13.1%
Cc1cccc2c1-c1sc(C(=O)NCCCN3CCN(c4ccccc4F)CC3)cc1CO2 | . | -23.0% | 11.2µM* | ? | -14.4%
CCCCc1nnc(NC(=O)C(C)Sc2nc(O)c(Cc3ccccc3)c(=O)[nH]2)s1 (stereo not given) | 0.4% | -5.2% | 20.1%[46.1 µM] | -9.7% | i
Cc1nn2c(=O)cc(COC(=O)c3cccc(NC(=O)COc4ccccc4C)c3)nc2s1 | 26.3%[46.1 µM] | -6.6% | . | 2.82µM* | -4.4%
COCCCNC(=O)c1ccc2nc(Cc3ccc(OC)cc3)oc2c1 | ? | -14.5% | ? | 8.6% | -16.0%
SMILES | Lassa entry inh | VACV Venus inh | MARV entry inh | FMDV inh | Vaccinia mCherry
O=S(c1ccc2ccccc2c1)c1cnns1 (stereo not given) | ? | 10µM* | ? | ? | .
N#CC(c1ccccc1)c1ccc2c(C(F)(F)F)cc(C(F)(F)F)nc2n1 (stereo not given) | 11.2µM* | 1.3% | 7.08µM* | ? | -13.2%[1.46 µM]
CCCOc1cccc(C2c3c(-c4ccccc4O)n[nH]c3C(=O)N2Cc2ccco2)c1 (stereo not given) | ? | -13.0%[7.34 µM] | ? | -19.7% | -16.2%[7.34 µM]
COc1ccc(C(=O)N/N=C/c2sc3ccccc3c2O)cc1 | ? | ? | ? | 33.7% | ?
COc1cc2c(cc1Nc1nc(Nc3ccsc3C(N)=O)c3cc[nH]c3n1)N(C(=O)CN(C)C)CCC2 | 0.0705µM* | . | . | . | .
O=C1Cc2cc(NS(=O)(=O)c3ccc([N+](=O)[O-])cc3)cc3c2N1CCC3 | 6.2% | ? | 1.1% | -17.3% | 10µM*

Assay outcomes (PubChem)
